CRFR2-BP antag = blocks CRF-induced signaling of the CRF-BP/CRF-R2 complex. inhibition, % at 11.8 µM. HEK293 CRF-R2/CRF-BP, CRF-induced calcium fluorescence. 0.59% of 350,000 active;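 active = inhibition of the ligand-induced calcium signal above about 50% at the single tested concentration, limit read from the data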
Cardiac RTF inh = cardiac RTF calcium desensitization; P19429+P45379; IANBD-labeled cardiac RTF, Ca2+ fluorescence; inhibition, % at 7.15 µM; 0.12% of 340,000 active; AID 493244;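 active = inhibition above the mean inhibition of all tested compounds plus 3 SD, cut at about 17% in these data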;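 also: assay run at fixed EC70 calcium of 1.6 mM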
CRFR2-BP ag = agonists of human CRF-binding protein/CRF-R2 receptor complex; HEK293 CRF-R2/CRF-BP, calcium dye fluorescence (FLIPR); percent of saturating CRF peptide response; activation, % at 13.2 µM; 0.46% of 350,000 active;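 active = activation of at least 50%, plus an integration ratio under a set limit after plate pattern correction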
RTF Ca sens act = increases calcium sensitivity of human cardiac regulated thin filaments | P19429+P45379 | IANBD-labeled TnC RTF fluorescence at EC20 calcium; 0% EC20 calcium, 100% full calcium | activation, % at 7.2 µM | 0.24% of 340,000 active | AID 493008;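 active = activation above the mean over all tested compounds plus 3 SD, cut at about 30% in these data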;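 also: rise in fluorescence read as greater calcium sensitivity of cardiac thin filaments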
Numbers stand for hits; i = inactive; nt = not tested or not shown; + = active, no number. Hits are enriched below; roughly 1.3% of the tested compounds scored in any of these assays.

SMILES | CRFR2-BP antag | Cardiac RTF inh | CRFR2-BP ag | RTF Ca sens act
COc1ccc(C2C(C(=O)c3cccs3)=C(O)C(=O)N2c2cccc(C)n2)cc1 (stereo not given) | i | i | i | i
O=C(COC(=O)c1ccc([N+](=O)[O-])o1)Nc1ccc2c(c1)OCO2 | i | i | i | i
O=C(CCCc1cccs1)Nc1ccc2c(c1)OCO2 | 58.5 | i | i | i
CCOc1ccc(OCCSc2nc(N)cc(=O)[nH]2)cc1 | 59 | i | i | i
Cc1ccc2oc(=O)c(/C=C(\O)C(C)(C)C)nc2c1 | i | i | i | i
CCCCCCn1c(=O)[nH]c2nc3cc(N)c(C)cc3nc2c1=O | i | i | 325 | 627
CC(C)Oc1ccc(CNC(=S)Nc2ccccc2)cc1Cl | i | i | i | i
O=C1CN(C(=O)NCC(=O)N[C@@H](C(=O)O)c2ccccc2)c2ccccc2N1 | i | i | i | i
CCOC(=O)C1(CC2CCCCO2)CCN(Cc2nccn2-c2ccc(OC)cc2)CC1 (stereo not given) | 52.3 | i | i | i
O=C1c2ccccc2S(=O)(=O)c2cc(C(=O)N(c3ccccn3)c3ccccn3)ccc21 | i | i | 173 | i
N=C1/C(=C\c2coc3ccccc3c2=O)C(=O)N=C2SC(c3ccncc3)=NN12 | i | i | 159 | 92
CCC(C)NS(=O)(=O)c1ccc(OCC(=O)NCc2ccccn2)cc1 (stereo not given) | 51.4 | i | i | i
CCc1ccc(NC(=O)CCc2ccc(CC)o2)cc1 | i | i | i | i
CCOc1ccc(NC(=O)CCNS(=O)(=O)c2cccc3nonc23)cc1 | 55 | i | i | i
Cc1ccccc1Cn1nc(C)c(NC(=O)c2cc(-c3cccs3)on2)c1C | 57 | i | i | i
O=c1cc(-c2ccccc2Cl)oc2c(NS(=O)(=O)c3cc(Cl)cc(Cl)c3O)ccc(O)c12 | i | i | 81 | i
CC1(C)Cc2c(cnn2-c2ccc(F)cc2)C(NC(=O)c2ccc(=O)oc2)C1 (stereo not given) | i | i | i | i
COc1ccc(-n2cccc2/C=C2\C(=N)N3N=C(c4ccco4)SC3=NC2=O)cc1 | 52 | i | i | i
CC(N=C1NS(=O)(=O)c2ccccc21)C(=O)N1CCc2ccccc2C1 (stereo not given) | 106 | i | i | i
CCc1nnc(NS(=O)(=O)c2ccc(N=Cc3c(C)[nH]n(-c4cccc(Cl)c4)c3=O)cc2)s1 | 51 | i | i | i
O=[N+]([O-])/C(C(Cl)=C(Cl)Cl)=C(/NC1CC1)Sc1ccccc1 | 56 | i | i | i
COc1cccc(/C=C2\C(=O)C(=O)c3ccccc32)c1 | 76 | i | i | i
CS(=O)(=O)Nc1nc2n(n1)C(c1ccccc1)C=C(c1ccc(Br)cc1)N2 (stereo not given) | i | i | 139 | 82
O=C(NC1CCCC1)C1CCC(CNS(=O)(=O)c2ccccc2)CC1 (stereo not given) | i | i | i | i
Nc1c(C(=O)c2ccccc2)sc2nsc(SCCN3CCCC3)c12 | i | i | 102.2 | i
SMILES | CRFR2-BP antag | Cardiac RTF inh | CRFR2-BP ag | RTF Ca sens act
CCC1(c2ccc(F)cc2)NC(=O)N(CC(=O)c2cc(C)n(C3CC3)c2C)C1=O (stereo not given) | i | i | 65.9 | i
O=S(=O)(NCC1(N2CCOCC2)CCCCC1)c1ccccc1Cl | i | i | i | i
N#CC(C#N)=C1C=C2C=C(N3CCCCCC3)CCC2CC1 (stereo not given) | i | i | 216 | +
COc1ccc(C=C2C(=O)c3ccccc3C2=O)cc1O | 66 | i | i | i
CN(C(=O)c1cc(COc2ccc(F)cc2Cl)on1)C1CCCc2ccccc21 (stereo not given) | i | i | i | i
CC1(C)CC(NCCN2CCN(C3=CC(=C(C#N)C#N)CC(C)(C)C3)CC2)=CC(=C(C#N)C#N)C1 | i | i | i | i
COC(=O)c1ccc(CNC(=O)COC(=O)CC23CC4CC(CC(Br)(C4)C2)C3)cc1 | 51 | i | i | i
CN1CC=C2C(C#N)=C(N)C(C#N)(C#N)C(c3ccsc3)C2C1 (stereo not given) | i | i | i | i
COCCn1c(=N)c(C(=O)NCc2ccco2)cc2c(=O)n3cc(C)ccc3nc21 | 84 | i | i | i
COc1cccc(CC2(CO)CCCN(Cc3ccc(CN4CCCCC4)s3)C2)c1 (stereo not given) | i | i | i | i
CN1/C(=C/c2cccc[n+]2CCO)Sc2ccccc21 | i | i | i | i
COc1cc(/C=C2/C(=O)NN(c3cccc(C)c3)C2=O)ccc1OC(=O)c1ccco1 | i | i | 54 | i
O=c1cc(Cc2ccc([N+](=O)[O-])cc2)[nH]c(=O)[nH]1 | 57 | i | i | i
CC[C@@]12C(=O)N(c3ccc(OC)cc3)C(=O)N1[C@H](c1cccc(C)c1)[C@@H]1C(=O)N(Cc3ccccc3)C(=O)[C@@H]12 | i | i | i | i
COc1cccc2sc(NN)nc12 | i | i | i | i
COc1ccc(CNC(=O)C(=O)NCCC2CCCCN2S(=O)(=O)c2cccs2)cc1 (stereo not given) | i | i | i | i
CCOC(=O)C1=C(COC(=O)/C=C/c2cccc([N+](=O)[O-])c2)NC(=O)NC1C (stereo not given) | i | i | i | i
Nc1ccc(Cc2ccc([N+](=O)[O-])cc2)cc1 | i | i | i | i
C/C(=N\NC(=O)c1ccoc1C)c1cccc2ccccc12 | i | i | i | i
Cc1ccccc1-n1cnc2c(sc3nc(N4CCOCC4)c4c(c32)CCCC4)c1=O | i | i | i | i
O=C(NCCNC(=O)c1ccccc1Br)c1cccnc1 | i | i | i | i
Oc1ccc2ccccc2c1C=NCc1ccccc1 | i | i | i | i
CCCn1c(=O)c(C(=O)NNC(=O)c2ccccc2Cl)c(O)c2ccccc21 | i | i | 66.3 | i
CCOC(=O)/C(C#N)=C\c1ccc(N2CCN(C/C=C/c3ccccc3)CC2)cc1 | i | i | 55 | 76
CCN1CCN(C2=CC3=CC(=C(C#N)C#N)CCC3CC2)CC1 (stereo not given) | i | i | 500 | +
SMILES | CRFR2-BP antag | Cardiac RTF inh | CRFR2-BP ag | RTF Ca sens act
Cc1ccc(NC(=O)CCNS(=O)(=O)c2cccc3nonc23)cc1 | i | i | i | i
C=CCNc1nc(C(=O)OCC(=O)N(Cc2ccccc2)C(C)C)cs1 | i | i | i | i
O=C(NCCC1CC1(Cl)Cl)Nc1ccccc1 (stereo not given) | i | i | i | i
Cc1ccccc1C(=O)NN1C(=O)CSC1=S | i | i | i | i
COc1ccc(CC(=O)N/N=C(\C)c2ccc(Br)s2)cc1 | 83 | i | i | i
O=c1c2ccccc2nc2n1-c1ccccc1CCC2 | i | i | i | i
O=C(NC(Nc1nc2ccc([N+](=O)[O-])cc2s1)(C(F)(F)F)C(F)(F)F)c1cccnc1 | 59.9 | i | 57.2 | i
Cc1ccc(C(=O)C=Cc2cccc(C)c2)cc1 | 59 | i | i | i
Cc1ccc2c(c1)C(C)CC(C)(C)N2C(=O)CN1CCN(C)CC1 (stereo not given) | 68.0 | i | i | i
Cc1ccc(OCCCC(=O)NC2CCCCC2)cc1 | i | i | i | 38
N#CC(C#N)=NNc1ccc(S(=O)(=O)N2CCCCC2)cc1 | 66 | i | 99 | i
CC(/C=C/c1ccc(N(C)C)cc1)=N/N=C1/NC(=O)CC(C(=O)Nc2ccc(Cl)cc2)S1 (stereo not given) | i | i | i | 32
Cc1cc(C)cc(NS(=O)(=O)c2ccc3[nH]cc(C(=O)N4CCc5ccccc54)c(=O)c3c2)c1 | i | i | 61.0 | i
CCc1nc2ccccc2c(=O)n1/N=C/c1ccc(Cl)cc1 | i | i | i | i

From PubChem
